Source: PubChem BioAssay (National Center for Advancing Translational Sciences (NCATS))
Abeta rescue: qHTS for compounds that reverse cellular toxicity of Amyloid beta (A-beta) peptide in yeast: Primary Screen. yeast expressing A-beta42, growth rescue, OD600, 48 h; response scale: 0% DMSO, 100% iron-clioquinol control. Potency, µM (highest dose often 46.1 µM), most hits filed as activators. actives 0.063% (n = 410,000); further: nearly all actives have a fitted effect of over 55% in size
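Growth rescue measured by 600 nm absorbance after 48 h yeast culture at 30 C with compound. Values normalized between DMSO and an equimolar ferric chloride plus clioquinol control.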
aSyn yeast inh: qHTS of alpha-syn Inhibitors; Yeast expressing alpha-synuclein, growth rescue, BacTiter-Glo, 24 h; Potency, µM (series often up to 46.1 µM), usual class: activators; actives 0.14% (n = 370,000); AID 652106, 2013; further: nearly all actives have a fitted effect of over 65% in size
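Rescue of yeast growth: cells expressing toxic alpha-synuclein, induced in galactose at OD600 0.02, incubated with compound 24 h at 30 C. ATP luminescence quantified growth; inhibitors of toxicity appear as activators.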
pAkt inh: HTS Assay for Inhibitors of Akt Phophorylation: Primary Screen; Neuro2A IGF-stimulated pAkt S473 HTRF, 20 min; stronger effect = lower value; activity change, % for hits at 50 µM; actives 0.32% (n = 360,000); AID 651550, 2012; in the data active means activity change below about -80%; inconclusive means mostly about -51% to -80%
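Neuro2A cells (4,500/well, DMEM with 0.5% FBS) were treated with compound at a single 50 µM final concentration, stimulated with 6 nM IGF for 20 min at 37 °C, and lysed. Phospho-Akt Ser473 was read by HTRF as 665/615 ratio ×10^4.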
FUS yeast rescue: qHTS for Suppressors of FUS Proteinopathy: Primary screen using FUS-linked yeast assay | S. cerevisiae FUS-expressing, growth rescue, OD600, 24 h | Potency, µM (highest dose often 76.6 µM), hits mostly activators | actives 0.24% (n = 390,000); further: nearly all actives have a fitted effect of over 55% in size
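Absorbance at 600 nm, taken 24hr after compound addition, measured rescue of FUS-yeast growth at 30C. Induction used 2% galactose with seeding at OD 0.005. Controls: CP55940 from 92uM final, DMSO only.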
TDP-43 yeast inh: qHTS of TDP-43 Inhibitors | actives 1.8% (n = 410,000) | TDP-43 expressing yeast growth rescue, BacTiter-Glo, 24 h | AID 652104, 2013 | Potency, µM (highest dose often 46.1 µM), usual class: activators; further: nearly all actives have a fitted effect of over 50% in size
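Yeast cells expressing TDP-43 under galactose induction are exposed to compounds for 24 hr at 30 deg C. BacTiter-Glo luminescence measures growth, so protective compounds score as activators.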
Each line names hits and unclear results; the compound was inactive in the other large screens. Only some compounds are listed: those with a hit (about 2.3% of all), similar ones and a draw of the others. Unless noted, the call rests on the fitted dose curve; in most records, active means well fitted curve in the direction sought with a large enough effect; inconclusive means small, poorly fitted or top-dose-only effect, or another doubt; inactive means no such curve, though single readings can be large; an effect the other way counts as inactive or inconclusive.

CCC(C)C1NC(=O)C(NC(=O)C(CC(C)C)N(C)C(=O)C2CCCN2C(=O)C(C)O)C(C)OC(=O)C(Cc2ccc(OC)cc2)N(C)C(=O)C2CCCN2C(=O)C(CC(C)C)NC(=O)[C@H](C)C(=O)[C@H](C(C)C)OC(=O)CC1O (some centres not stated)	none (no result: FUS yeast rescue)
CC1CCC(C)(NS(=O)(=O)OCC(Cl)(Cl)Cl)CC1 (configuration not stated)	TDP-43 yeast inh 18µM
CC(C)(C)C(O)C(Oc1ccc(Cl)cc1)n1cncn1 (configuration not stated)	Abeta rescue inconclusive, aSyn yeast inh inconclusive, TDP-43 yeast inh 2.5µM
Cc1oc(-c2ccccc2)nc1CN1C(=O)C(C)N=C(c2ccccc2F)c2cc(Cl)ccc21 (configuration not stated)	TDP-43 yeast inh inconclusive
Cc1nc(-c2cccc(CN(C)C(=O)Oc3ccc([N+](=O)[O-])cc3)c2)no1	TDP-43 yeast inh 13µM
COc1cc(C(=O)NCCSc2c(-c3ccccc3)[nH]c3ccccc23)cc(OC)c1OC	FUS yeast rescue inconclusive, TDP-43 yeast inh inconclusive (no result: aSyn yeast inh, pAkt inh)
O=[N+]([O-])c1cccc(NP(=O)(Oc2ccccc2)Oc2ccccc2)c1	aSyn yeast inh inconclusive, TDP-43 yeast inh 22µM
Cc1cccc(Cn2cc(C=O)c3ccccc32)c1	TDP-43 yeast inh 14µM
C[C@@H]1CN([C@@H](C)CO)C(=O)CCCn2nncc2CO[C@H]1CN(C)C(=O)Nc1ccc(N2CCCCC2)cc1	aSyn yeast inh inconclusive
Cc1cccc(-n2c(-c3cccs3)nc3ccccc3c2=O)c1	TDP-43 yeast inh 20µM
CCn1nc(/C=C/c2ccccc2)nc2c(=O)n(C)c(=O)nc1-2	TDP-43 yeast inh 3.16µM
CCC(C)NC(=O)CCC(=O)OC1O[C@H]2OC3(C)CC[C@H]4[C@H](C)CCC(C1C)C24OO3 (some centres not stated)	TDP-43 yeast inh 35µM
O=C(NCc1ccc2c(c1)CCN2C(=O)c1ccccc1)Nc1cccc(C(F)(F)F)c1	none (no result: aSyn yeast inh, pAkt inh)
O=C(Nc1ccc(Cl)cc1)Nc1nccs1	TDP-43 yeast inh 20µM
Cc1cc(N(C)C)ccc1N=Nc1ccc(N)cc1	TDP-43 yeast inh 12.6µM
COc1cccc(NP(=O)(Oc2ccc(Cl)cc2)Oc2ccc(Cl)cc2)c1	none (no result: FUS yeast rescue)
c1ccc(-c2ccc(C(c3ccccc3)n3ccnc3)cc2)cc1 (configuration not stated)	aSyn yeast inh inconclusive, TDP-43 yeast inh 6.3µM
COC(=O)C1=C(c2ccc(OC(F)(F)F)cc2)C[C@@H]2CC[C@H]1N2C(=O)NC1Cc2ccccc2C1	FUS yeast rescue inconclusive, TDP-43 yeast inh 35µM
CC(C(=O)O)c1ccc(-c2ccccc2)c(F)c1 (configuration not stated)	TDP-43 yeast inh 16µM
COC1C(C)OC(OC2CC(C)(O)Cc3cc4c(c(O)c32)C(=O)c2c(O)cc3c(c2C4=O)OC2OC3(C)C(O)C(N(C)C)C2O)C(OC)C1(C)OC (configuration not stated)	aSyn yeast inh inconclusive, TDP-43 yeast inh 22µM (no result: FUS yeast rescue)
O=C(CN1CCOCC1)c1cccc2ccccc12	none
COC(=O)C1=C(c2ccc(-c3ccccc3)c(F)c2)C[C@@H]2CC[C@H]1N2C(=O)NCCCOC(C)C	FUS yeast rescue inconclusive
C=C(C=O)CC1CC(O)[C@]2(C)OC3CC4OC5C[C@]6(C)O[C@]7(C)CCC8OC9C[C@]%10(C)OC%11C(C)=CC(=O)OC%11CC%10OC9C[C@@H](C)C8OC7CC6O[C@]5(C)CC5OC5C4OC3CC2O1 (some centres not stated)	TDP-43 yeast inh 3.2µM
COc1ccc(S(=O)(=O)N2Cc3ccccc3-n3nncc3C2)cc1	none
Nc1ccc2c(c1)Cc1cc([N+](=O)[O-])ccc1-2	aSyn yeast inh inconclusive, TDP-43 yeast inh 8.91µM
C=CCN1CC[C@]23c4c5ccc(O)c4O[C@@H]2/C(=N/N=C2\CC[C@@]4(O)C6Cc7ccc(O)c8c7[C@@]4(CCN6CC=C)[C@@H]2O8)CC[C@@]3(O)C1C5	none (no result: Abeta rescue, pAkt inh, FUS yeast rescue, TDP-43 yeast inh)
O=C(CI)c1ccc(Cl)cc1	none (no result: Abeta rescue, pAkt inh, FUS yeast rescue, TDP-43 yeast inh)
COc1cc(C=C2C(=O)NC(=O)NC2=O)ccc1OCc1ccc([N+](=O)[O-])cc1	TDP-43 yeast inh 11.2µM
Cc1nc2cc([N+](=O)[O-])ccc2c(=O)n1-c1ccc(Br)cc1	none
O=[N+]([O-])c1cccc(O)c1	TDP-43 yeast inh inconclusive
CN(N=O)c1ccc(O)c(O)c1	none (no result: Abeta rescue, pAkt inh, FUS yeast rescue, TDP-43 yeast inh)
O=C(O)C1(Br)CC12c1ccccc1-c1ccccc12 (configuration not stated)	TDP-43 yeast inh 13µM (no result: FUS yeast rescue)
NC(=O)CI	none (no result: Abeta rescue, pAkt inh, FUS yeast rescue, TDP-43 yeast inh)
CCOC(=O)[C@]12Cc3ccccc3[C@H]1N(C(C)C)C(=O)c1cc(OC)ccc12	none
COc1ccc(C=C2C(=O)NC(=S)NC2=O)cc1OC	none
COC(=O)C1=C(c2ccc3ccccc3c2)C[C@@H]2CC[C@H]1N2C(=O)N1CCC(C)CC1	TDP-43 yeast inh 25µM
O=Cc1cn(Cc2cccc([N+](=O)[O-])c2)c2ccccc12	none (no result: FUS yeast rescue)
Nc1ccc2cc(Br)ccc2c1	TDP-43 yeast inh 35µM
CC(C)(Oc1ccc(Cl)cc1)C(=O)OCC(=O)N1CCN(c2ccccc2)CC1	TDP-43 yeast inh 14.1µM
COc1c(C)cc(Br)cc1C(=O)Nc1ccc(-c2nc3ncccc3o2)cc1	TDP-43 yeast inh inconclusive (no result: aSyn yeast inh, pAkt inh)
Cc1ccccc1CN1C(=O)C(C)N=C(c2ccccc2)c2ccccc21 (configuration not stated)	TDP-43 yeast inh 14µM (no result: aSyn yeast inh, pAkt inh)
COC(=O)C1=C(c2ccc(OC(F)(F)F)cc2)C[C@@H]2CC[C@H]1N2C(=O)NC1CCCCC1	TDP-43 yeast inh 18µM
Cc1sc2ncnc(N3CCC(C(=O)Nc4ccc(C#N)c(Cl)c4)CC3)c2c1C	none
C/C1=C\[C@@H](C)C/C=C/[C@H]2[C@@H]3O[C@]3(C)[C@@H](C)[C@H]3[C@H](Cc4c[nH]c5ccccc45)NC(=O)[C@]32C(=O)/C=C/C(=O)[C@@H]1O	FUS yeast rescue inconclusive, TDP-43 yeast inh 11µM
COc1ccc(CNC(=O)c2cnn3c(C)c(Cc4ccc(F)cc4)c(C)nc23)cc1	TDP-43 yeast inh inconclusive (no result: aSyn yeast inh, pAkt inh)
COc1ccc2c(c1)CCC1C2CC[C@@]2(C)C1CC[C@@H]2NCCCCCCN1C(=O)C=CC1=O (some centres not stated)	none (no result: Abeta rescue, pAkt inh, FUS yeast rescue, TDP-43 yeast inh)
CCC(=NCCCn1ccnc1)c1c(O)n(-c2ccccc2)c(=O)[nH]c1=O	none
O=C1NC(=O)C(=Cc2ccccc2OCCOc2ccc([N+](=O)[O-])cc2)C(=O)N1	none
